Reference: PubChem BioAssay (NCATS)
Inconclusive results are not listed. Values without a mark were called inactive. Calls of active or inactive are those of the source. The call rests on the fitted dose curve; in most records, active means well fitted cell-killing curve with a large enough effect; inconclusive means small, poorly fitted or top-dose-only effect, or effect the other way; inactive means no such curve, though single readings can be large or run the other way.

assay: Quantitative High-Throughput drug screen in 47 multiple myeloma cell lines against the NCATS MIPE library collection: KMS11_JCRBsus cell viability assay (AID 1919873); details: KMS11 myeloma viability, CellTiter-Glo ATP luminescence, 48 h; series mostly up to 45.8 µM; viability (% of control): at the top concentration; further: nearly all actives have a fitted effect of over 50% in size;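 on viability (% of control): 100% = DMSO-only wells and 0% = media-only wells without cells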
Method in brief: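 qHTS format: cells plated (500/well), pin-dosed with MIPE 4.0 compounds, kept 48 h at 37 °C. Readout was CellTiter-Glo luminescence, median RLU.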
Potency means the concentration at half of the fitted maximal effect.

Row | Compound | Potency | viability (% of control) [%]
1 | CCc1c(O)cc(O)c(C(=O)c2ccc(OCCN3CCOCC3)c(OC)c2)c1CC(=O)N(CCOC)CCOC | 935 nM (active) | 
2 | Cc1cn([C@@H]2O[C@H](CO)[C@@H](O)[C@H]2F)c(=O)[nH]c1=O |  | 105
3 | CC(=CC(=O)Nc1ccccc1C(=O)O)c1ccc2ccccc2c1 |  | 106
4 | CC(=O)OCC(=O)[C@@]12N=C(C)O[C@H]1C[C@H]1[C@@H]3CCC4=CC(=O)C=C[C@]4(C)[C@@H]3[C@@H](O)C[C@@]12C | 935 nM (active) | 
5 | OC[C@@H](O)[C@@H](O)[C@H](O)[C@@H](O)CO |  | 117
6 | CC(=O)O[C@H]1C[C@@H]2CC[C@H]3[C@H]4C[C@H]([N+]5(C)CCCCC5)[C@@H](OC(C)=O)[C@@]4(C)CC[C@@H]3[C@@]2(C)C[C@H]1[N+]1(C)CCCCC1 |  | 106
7 | COc1cc2c(cc1OC)[C@@H]1C(=O)c3ccc4c(c3O[C@@H]1CO2)C=CC(C)(C)O4 | 41.8 nM (active) | 
8 | O=C(c1ccc(F)cc1)N1CCC[C@H](c2nc(-c3ccc(F)cc3)no2)C1 |  | 114
9 | CN(C)CC(=O)N1CCC(c2ccc(NC(=O)c3ncc(C#N)[nH]3)c(C3=CCCCC3)c2)CC1 | 18700 nM (active) | 
10 | Cc1ccccc1C(=O)Nc1ccc(C(=O)N2CCCC(O)c3cc(Cl)ccc32)c(C)c1 (stereo not drawn) |  | 75.2
11 | Oc1cc2c(cc1O)C1c3ccc(O)c(O)c3OCC1(O)C2 (stereo not drawn) |  | 96.6
12 | NC(=O)Nc1sc(-c2ccc(F)cc2)cc1C(N)=O | 4690 nM (active) | 
13 | NC(=O)c1cccc(-c2cccc(OC(=O)NC3CCCCC3)c2)c1 |  | 106
